# The panel holds about 79,000 compounds, 15% with a hit somewhere; the sample as a whole holds those more often. Unmarked numbers belong to inactive results. Active and inactive are the calls of the source. Rule as the data show it: active = growth inhibition above about 70%; inactive = the rest.
# What was measured:
# [1] = NCI Yeast Anticancer Drug Screen. Data for the rad50 strain (AID 155);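 also: 0% = growth of vehicle-only cultures of the same strain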; settings: S. cerevisiae rad50 strain growth inhibition; at 50.0 µM; stronger effect = higher value
# Summary of the method: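 Growth of the mutant yeast was measured after compound exposure and referenced to vehicle-treated cultures.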
# [2] = NCI Yeast Anticancer Drug Screen. Data for the mec2-1 strain (AID 157); settings: S. cerevisiae mec2-1 strain, at 50.0 µM, stronger effect = higher value
# Summary of the method: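 Yeast mec2-1 mutant treated with compound. Readout: growth inhibition vs vehicle controls.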
# [3] = NCI Yeast Anticancer Drug Screen. Data for the sgs1 mgt1 strain (AID 161);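 also: 0% = growth of cultures given vehicle only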; settings: S. cerevisiae sgs1 mgt1 strain, at 50.0 µM, stronger effect = higher value
# Summary of the method: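 Inhibition of yeast growth, normalised to vehicle-treated controls, is reported for a strain bearing genetic alterations in DNA damage repair.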
# [4] = NCI Yeast Anticancer Drug Screen. Data for the cln2 rad14 strain (AID 165);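 also: 0% = growth equal to vehicle treated cultures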; settings: S. cerevisiae cln2 rad14 strain, at 50.0 µM, stronger effect = higher value
# Summary of the method: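 cln2 rad14 yeast strain; compound exposure; growth inhibition read vs vehicle controls.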
# [5] = NCI Yeast Anticancer Drug Screen. Data for the bub3 strain (AID 167); settings: S. cerevisiae bub3 mutant strain, at 50.0 µM, stronger effect = higher value
# Summary of the method: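 Whole-cell yeast assay. The mutant strain was incubated with compounds, and growth inhibition was determined by comparison with vehicle-treated cells.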
# [6] = NCI Yeast Anticancer Drug Screen. Data for the mlh1 rad18 strain (AID 175); settings: S. cerevisiae mlh1 rad18 strain growth inhibition; at 50.0 µM; stronger effect = higher value
# Summary of the method: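 Yeast w/ defined DNA-repair lesions; compound exposure; growth vs vehicle controls → % inhibition.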
SMILES,growth inhibition [1],growth inhibition [2],growth inhibition [3],growth inhibition [4],growth inhibition [5],growth inhibition [6]
Clc1cc(OC2C3CC4CC(C3)CC2C4)nc(Cl)n1 (stereo unspecified),8.45%,1.45%,27.7%,-1.1%,16.3%,65.8%
O=C(O)/C=N\Nc1nc2ccccc2[nH]1,-1.85%,-5.95%,1.9%,-11.1%,-8.05%,6.8%
CCOC(=O)N1CCN(C(=O)OCC)C(C)C1 (stereo unspecified),4.45%,-0.7%,-8.8%,-20.1%,6.35%,-8.6%
CC(=O)c1ccc(Cl)c(Cl)c1,-3.6%,-0.5%,-3.75%,14.9%,4.7%,-15.3%
CCc1ccccc1NC(=O)C(=O)C1C(=O)N(c2ccccc2)N=C1N (stereo unspecified),-10.2%,-31.4%,-3%,21.4%,-34.5%,-22%
COC(=O)C1CCC(C)(C(=O)OC)C1(C)C (stereo unspecified),0%,-15.2%,-11.9%,-1.3%,-12.4%,-3.75%
COc1ccc(COC(=O)NNC(=O)C2CSC(c3ccccc3)N2C(C)=O)cc1 (stereo unspecified),-23.4%,6.75%,-15.8%,3.4%,-8.9%,-10.3%
COc1cc(/C=C2/C(=O)N(C(=O)c3ccc(Cl)cc3)N=C2C)cc(OC)c1OC,10%,-5.75%,2.95%,-48.1%,24.6%,39%
O=C(O)c1cc(Nc2nc(Cl)nc(Cl)n2)ccc1-c1c2ccc(=O)cc-2oc2cc(O)ccc12,37.2%,21.3%,22.7%,10%,-1.15%,49.5%
Cc1ccc(C(=O)c2ccc(C)cc2)cc1,-2.55%,-4.45%,13%,-3.7%,6.3%,15.1%
CN=C(NC)C(c1ccccc1)c1ccccc1,-0.5%,-9.7%,-5.7%,-15.8%,-5.8%,-9.3%
COC(=O)NN/C=C(\C=Nc1ccccc1)[N+](=O)[O-],-0.25%,11.1%,17.4%,18.4%,12.9%,5.4%
c1ccc(N/N=C2/CSCc3ccccc32)cc1,93.2% (active),68.8%,91.5% (active),74.2% (active),80.8% (active),94.4% (active)
CCOC(=O)c1c(-c2ccccc2)nn(CC(N)=O)c1CO,-15.9%,-5.15%,10.4%,23.1%,18.2%,-10.7%
CN(C)CC1CCC2=C(C1=O)C(c1ccccc1)C1=C(CCC(CN(C)C)C1=O)O2 (stereo unspecified),1.55%,2.1%,-1.7%,13.4%,4.3%,3.7%
COc1cc2c(cc1C(CC(C)=O)c1cc(OC)c(OC)c(OC)c1)OCO2 (stereo unspecified),-11.6%,-10.2%,-12%,-5.3%,11%,-6.15%
CC(=O)CC1(O)C(=O)C(C(C)(C)C)=CC2(C(C)(C)C)OC12 (stereo unspecified),2.25%,-13.1%,-3.45%,-10.1%,6.25%,0.25%
COC(=O)NC1C(=O)CCC(=O)C1C(N)=O (stereo unspecified),-23.4%,-7.65%,-17.4%,-17.5%,-0.3%,-12.4%
Nc1c2ccccc2nc2ccc3c(=O)cc(-c4ccccc4)oc3c12,20.6%,18.9%,-12.1%,22.1%,11.1%,-73%
COc1cc(Cl)ccc1C,-1.2%,-1.75%,5.75%,-14.3%,18.1%,-16.6%
NC(=O)Cc1csc(Br)n1,12.9%,0.8%,-6.2%,-32.2%,15.4%,7.9%

SMILES,growth inhibition [1],growth inhibition [2],growth inhibition [3],growth inhibition [4],growth inhibition [5],growth inhibition [6]
O=c1cc(-c2ccccc2)nc(/C=C(\O)c2ccncc2)n1-c1ccccc1,-4.25%,-18.9%,0.4%,10.1%,15.5%,-8.15%
COc1ccc(/C=N/Nc2nc3ccccc3c(=O)n2-c2ccccc2)cc1,-56.3%,-17.8%,-38.6%,-29.2%,-11%,-42%
CCCC(=O)C(N)CC(C)C (stereo unspecified),-8.2%,5.4%,10.6%,1.15%,2.45%,-4.15%
C=C(CCCCCCCCC)CC(=O)SCCNC(=O)CCNC(=O)C(O)C(C)(C)COP(=O)(O)OP(=O)(O)OCC1OC(n2cnc3c(N)ncnc32)C(O)C1OP(=O)(O)O (stereo unspecified),-7.95%,-14.8%,0.55%,-17%,-19.6%,0.4%
O=C(/C=C/c1ccccc1)NN1CCOCC1,13.5%,3.25%,24.1%,-34.5%,6.55%,-2.95%
COC(=O)c1nc(=S)[nH]c(C(=O)OC)c1C(=O)c1cccnc1,-4.3%,15.2%,17.4%,4.25%,39.4%,17.9%
Cc1ccc2c(ccc3ccccc32)n1,59.8%,16.8%,60%,-4.4%,50.5%,45.4%
Cc1ccccc1-n1c(SCC(=O)NC(=O)Nc2cccc(Cl)c2)nc2c(Br)cc(Br)cc2c1=O,-22.9%,-5.5%,0.1%,-16.1%,-12.6%,-2.75%
c1ccc2c3c(ccc2c1)Oc1ccc2ccccc2c1C3,-8.55%,-1.45%,-7.2%,-47.4%,-7.35%,1%
CCCCCCCC/C=C/CCCCCCCC(=O)NN(C)C,-1.4%,-7.6%,-0.5%,-59.2%,-3.95%,-11.3%
c1ccc2c(c1)ccc1c3ccccc3ncc21,62.8%,27.8%,32.6%,35.5%,0.75%,23.1%
CC1=CC(=O)c2cccc(NC3=NCCO3)c21,-31.3%,-20.8%,-2.95%,-28.9%,-2%,-29.2%
O=C1c2cc3c(cc2CC1Cc1ccc2c(c1)CCC2)CCC3 (stereo unspecified),-28.8%,-23.8%,-33.2%,-34%,-20.5%,-33.1%
Clc1nc(N2CCOCC2)nc(N2CCOCC2)n1,-9.5%,-21.1%,-3.2%,-32.1%,7.7%,-5.65%
CC(=O)NCC(OC(C)=O)c1ccc2c(c1)[nH]c1ccccc12 (stereo unspecified),17.1%,-6.5%,-3.3%,10.1%,11.2%,31.2%
CC(=O)Oc1cc(C(C)C)c(OCCN(C)C)cc1C,-0.15%,10.3%,0.45%,-3.6%,-0.5%,-4.1%
CC1(Cc2ccccc2)NC(=S)NC1=O (stereo unspecified),-1.25%,-10.8%,-9.9%,5.75%,-1.7%,-7.35%
O=C(NN1C(=O)CS(=O)(=O)C1c1ccccc1F)c1ccncc1 (stereo unspecified),-8%,-4.4%,8.3%,-9.35%,-0.1%,7.75%
Nc1ncnc2c1nnn2CC(O)CO (stereo unspecified),-36%,-19.2%,-17.4%,-25.5%,-2.9%,5.2%
CCOC(=O)C1CCC(=O)C(CC)=C1C (stereo unspecified),-6.8%,-40.3%,8.5%,-1.85%,-6.5%,-6.5%

# From PubChem BioAssay (NCI)
